# Test results as given in article PMC11006913.
# Where a chain is given by its changes, count along the chain named.
# Experiments:
# Experiment in all cases: PBM; 200 nM protein, PBS
# Settings in all cases: dsDNA, one strand shown
# [1] = target: T1, PAX4 (Homo sapiens, UniProt O43316 9-242, R200K)
# T1 sequence: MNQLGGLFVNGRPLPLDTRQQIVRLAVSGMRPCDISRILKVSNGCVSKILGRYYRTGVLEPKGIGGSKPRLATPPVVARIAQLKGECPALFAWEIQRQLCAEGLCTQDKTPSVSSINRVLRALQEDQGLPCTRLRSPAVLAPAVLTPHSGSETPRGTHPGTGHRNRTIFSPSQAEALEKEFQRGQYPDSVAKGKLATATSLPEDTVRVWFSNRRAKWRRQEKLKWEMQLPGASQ
# [2] = target: T2, PAX4 (Homo sapiens, UniProt O43316 9-242)
# T2 sequence: T1 sequence with K192R
# [3] = target: T3, PAX4 (Homo sapiens, UniProt O43316 9-242, R200Q)
# T3 sequence: T1 sequence with K192Q
# [4] = target: T4, PAX4 (Homo sapiens, UniProt O43316 9-242, F177V)
# T4 sequence: T1 sequence with F169V, K192R
# [5] = target: T5, PAX4 (Homo sapiens, UniProt O43316 9-242, F177Y)
# T5 sequence: T1 sequence with F169Y, K192R
# [6] = target: PROP1 (Homo sapiens, UniProt O75360 56-141)
# PROP1 (Homo sapiens, UniProt O75360 56-141), sequence (O75360 56-141): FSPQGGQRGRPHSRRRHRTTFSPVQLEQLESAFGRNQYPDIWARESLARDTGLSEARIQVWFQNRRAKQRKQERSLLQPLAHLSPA
# [7] = target: PROP1 (Homo sapiens, UniProt O75360 56-141, R99H)
# PROP1 (Homo sapiens, UniProt O75360 56-141, R99H), sequence (O75360 56-141 R99H): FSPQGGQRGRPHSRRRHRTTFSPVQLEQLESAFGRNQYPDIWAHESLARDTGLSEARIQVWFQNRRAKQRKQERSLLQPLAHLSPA
# [8] = target: PROP1 (Homo sapiens, UniProt O75360 56-141, F88S)
# PROP1 (Homo sapiens, UniProt O75360 56-141, F88S), sequence (O75360 56-141 F88S): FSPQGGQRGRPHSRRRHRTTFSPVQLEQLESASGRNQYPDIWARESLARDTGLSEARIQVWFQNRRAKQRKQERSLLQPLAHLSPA
# [9] = target: T6, PAX4 (Homo sapiens, UniProt O43316 9-242, R227W)
# T6 sequence: T1 sequence with K192R, R219W
# [10] = target: VAX1 (Homo sapiens, UniProt Q5SQQ9 86-172)
# VAX1 (Homo sapiens, UniProt Q5SQQ9 86-172), sequence (Q5SQQ9 86-172): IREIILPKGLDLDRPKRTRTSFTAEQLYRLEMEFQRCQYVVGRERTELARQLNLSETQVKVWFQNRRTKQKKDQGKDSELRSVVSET
# [11] = target: VAX1 (Homo sapiens, UniProt Q5SQQ9 86-172, T142I)
# VAX1 (Homo sapiens, UniProt Q5SQQ9 86-172, T142I), sequence (Q5SQQ9 86-172 T142I): as the sequence (Q5SQQ9 86-172) above, with T57I counted along it
# [12] = target: VAX1 (Homo sapiens, UniProt Q5SQQ9 86-172, K157R)
# VAX1 (Homo sapiens, UniProt Q5SQQ9 86-172, K157R), sequence (Q5SQQ9 86-172 K157R): as the sequence (Q5SQQ9 86-172) above, with K72R counted along it
sequence,measurement,setting,value
CCGGGCCC,binding signal,[1],"9.07 upbm affinity estimate (log intensity, higher = more binding, comparable within an allelic series)"
same,binding signal,[2],"9.07 upbm affinity estimate (log intensity, higher = more binding, comparable within an allelic series)"
same,binding signal,[3],"9.07 upbm affinity estimate (log intensity, higher = more binding, comparable within an allelic series)"
same,binding signal,[4],"9.05 upbm affinity estimate (log intensity, higher = more binding, comparable within an allelic series)"
same,binding signal,[5],"9 upbm affinity estimate (log intensity, higher = more binding, comparable within an allelic series)"
same,binding signal,[6],"6.54 upbm affinity estimate (log intensity, higher = more binding, comparable within an allelic series)"
same,binding signal,[7],"6.73 upbm affinity estimate (log intensity, higher = more binding, comparable within an allelic series)"
same,binding signal,[8],"6.36 upbm affinity estimate (log intensity, higher = more binding, comparable within an allelic series)"
same,binding signal,[9],"9.12 upbm affinity estimate (log intensity, higher = more binding, comparable within an allelic series)"
CACCGGCC,binding signal,[1],"9.22 upbm affinity estimate (log intensity, higher = more binding, comparable within an allelic series)"
same,binding signal,[2],"9.3 upbm affinity estimate (log intensity, higher = more binding, comparable within an allelic series)"
same,binding signal,[3],"9.31 upbm affinity estimate (log intensity, higher = more binding, comparable within an allelic series)"
same,binding signal,[4],"9.16 upbm affinity estimate (log intensity, higher = more binding, comparable within an allelic series)"
same,binding signal,[5],"9.17 upbm affinity estimate (log intensity, higher = more binding, comparable within an allelic series)"
same,binding signal,[6],"6.75 upbm affinity estimate (log intensity, higher = more binding, comparable within an allelic series)"
same,binding signal,[7],"6.63 upbm affinity estimate (log intensity, higher = more binding, comparable within an allelic series)"
same,binding signal,[8],"6.3 upbm affinity estimate (log intensity, higher = more binding, comparable within an allelic series)"
same,binding signal,[9],"9.27 upbm affinity estimate (log intensity, higher = more binding, comparable within an allelic series)"
GCCGGGAC,binding signal,[1],"9.33 upbm affinity estimate (log intensity, higher = more binding, comparable within an allelic series)"
same,binding signal,[2],"9.39 upbm affinity estimate (log intensity, higher = more binding, comparable within an allelic series)"
same,binding signal,[3],"9.37 upbm affinity estimate (log intensity, higher = more binding, comparable within an allelic series)"
same,binding signal,[4],"9.2 upbm affinity estimate (log intensity, higher = more binding, comparable within an allelic series)"
same,binding signal,[5],"9.2 upbm affinity estimate (log intensity, higher = more binding, comparable within an allelic series)"
same,binding signal,[6],"7.02 upbm affinity estimate (log intensity, higher = more binding, comparable within an allelic series)"
same,binding signal,[7],"6.96 upbm affinity estimate (log intensity, higher = more binding, comparable within an allelic series)"
same,binding signal,[8],"6.46 upbm affinity estimate (log intensity, higher = more binding, comparable within an allelic series)"
same,binding signal,[9],"9.24 upbm affinity estimate (log intensity, higher = more binding, comparable within an allelic series)"
AAATTAAG,binding signal,[1],"11.5 upbm affinity estimate (log intensity, higher = more binding, comparable within an allelic series)"
same,binding signal,[2],"12.1 upbm affinity estimate (log intensity, higher = more binding, comparable within an allelic series)"
same,binding signal,[3],"11.8 upbm affinity estimate (log intensity, higher = more binding, comparable within an allelic series)"
same,binding signal,[4],"10.4 upbm affinity estimate (log intensity, higher = more binding, comparable within an allelic series)"
same,binding signal,[5],"10.8 upbm affinity estimate (log intensity, higher = more binding, comparable within an allelic series)"
same,binding signal,[9],"10.8 upbm affinity estimate (log intensity, higher = more binding, comparable within an allelic series)"
CCGGGCTC,binding signal,[1],"9.24 upbm affinity estimate (log intensity, higher = more binding, comparable within an allelic series)"
same,binding signal,[2],"9.31 upbm affinity estimate (log intensity, higher = more binding, comparable within an allelic series)"
same,binding signal,[3],"9.36 upbm affinity estimate (log intensity, higher = more binding, comparable within an allelic series)"
same,binding signal,[4],"9.17 upbm affinity estimate (log intensity, higher = more binding, comparable within an allelic series)"
same,binding signal,[5],"9.16 upbm affinity estimate (log intensity, higher = more binding, comparable within an allelic series)"
same,binding signal,[9],"9.23 upbm affinity estimate (log intensity, higher = more binding, comparable within an allelic series)"
CCTTCCCC,binding signal,[1],"9.18 upbm affinity estimate (log intensity, higher = more binding, comparable within an allelic series)"
same,binding signal,[2],"9.26 upbm affinity estimate (log intensity, higher = more binding, comparable within an allelic series)"
same,binding signal,[3],"9.24 upbm affinity estimate (log intensity, higher = more binding, comparable within an allelic series)"
same,binding signal,[4],"9.11 upbm affinity estimate (log intensity, higher = more binding, comparable within an allelic series)"
same,binding signal,[5],"9.14 upbm affinity estimate (log intensity, higher = more binding, comparable within an allelic series)"
same,binding signal,[9],"9.24 upbm affinity estimate (log intensity, higher = more binding, comparable within an allelic series)"
AAGGGGGC,binding signal,[1],"9.31 upbm affinity estimate (log intensity, higher = more binding, comparable within an allelic series)"
same,binding signal,[2],"9.38 upbm affinity estimate (log intensity, higher = more binding, comparable within an allelic series)"
same,binding signal,[3],"9.38 upbm affinity estimate (log intensity, higher = more binding, comparable within an allelic series)"
same,binding signal,[4],"9.25 upbm affinity estimate (log intensity, higher = more binding, comparable within an allelic series)"
same,binding signal,[5],"9.22 upbm affinity estimate (log intensity, higher = more binding, comparable within an allelic series)"
same,binding signal,[6],"6.71 upbm affinity estimate (log intensity, higher = more binding, comparable within an allelic series)"
same,binding signal,[7],"6.71 upbm affinity estimate (log intensity, higher = more binding, comparable within an allelic series)"
same,binding signal,[8],"6.36 upbm affinity estimate (log intensity, higher = more binding, comparable within an allelic series)"
same,binding signal,[9],"9.29 upbm affinity estimate (log intensity, higher = more binding, comparable within an allelic series)"
AGCTGCCG,binding signal,[1],"9.44 upbm affinity estimate (log intensity, higher = more binding, comparable within an allelic series)"
same,binding signal,[2],"9.42 upbm affinity estimate (log intensity, higher = more binding, comparable within an allelic series)"
same,binding signal,[3],"9.33 upbm affinity estimate (log intensity, higher = more binding, comparable within an allelic series)"
same,binding signal,[4],"9.27 upbm affinity estimate (log intensity, higher = more binding, comparable within an allelic series)"
same,binding signal,[5],"9.2 upbm affinity estimate (log intensity, higher = more binding, comparable within an allelic series)"
same,binding signal,[9],"9.31 upbm affinity estimate (log intensity, higher = more binding, comparable within an allelic series)"
CGCCTGCA,binding signal,[1],"9.25 upbm affinity estimate (log intensity, higher = more binding, comparable within an allelic series)"
same,binding signal,[2],"9.25 upbm affinity estimate (log intensity, higher = more binding, comparable within an allelic series)"
same,binding signal,[3],"9.33 upbm affinity estimate (log intensity, higher = more binding, comparable within an allelic series)"
same,binding signal,[4],"9.34 upbm affinity estimate (log intensity, higher = more binding, comparable within an allelic series)"
same,binding signal,[5],"9.3 upbm affinity estimate (log intensity, higher = more binding, comparable within an allelic series)"
same,binding signal,[9],"9.34 upbm affinity estimate (log intensity, higher = more binding, comparable within an allelic series)"
CCAGCGCC,binding signal,[1],"9.19 upbm affinity estimate (log intensity, higher = more binding, comparable within an allelic series)"
same,binding signal,[2],"9.3 upbm affinity estimate (log intensity, higher = more binding, comparable within an allelic series)"
same,binding signal,[3],"9.31 upbm affinity estimate (log intensity, higher = more binding, comparable within an allelic series)"
same,binding signal,[4],"9.31 upbm affinity estimate (log intensity, higher = more binding, comparable within an allelic series)"
same,binding signal,[5],"9.23 upbm affinity estimate (log intensity, higher = more binding, comparable within an allelic series)"
same,binding signal,[9],"9.33 upbm affinity estimate (log intensity, higher = more binding, comparable within an allelic series)"
GAAGCTTC,binding signal,[1],"9.21 upbm affinity estimate (log intensity, higher = more binding, comparable within an allelic series)"
same,binding signal,[2],"9.26 upbm affinity estimate (log intensity, higher = more binding, comparable within an allelic series)"
same,binding signal,[3],"9.45 upbm affinity estimate (log intensity, higher = more binding, comparable within an allelic series)"
same,binding signal,[4],"9.5 upbm affinity estimate (log intensity, higher = more binding, comparable within an allelic series)"
same,binding signal,[5],"9.42 upbm affinity estimate (log intensity, higher = more binding, comparable within an allelic series)"
same,binding signal,[10],"6.86 upbm affinity estimate (log intensity, higher = more binding, comparable within an allelic series)"
same,binding signal,[11],"7.04 upbm affinity estimate (log intensity, higher = more binding, comparable within an allelic series)"
same,binding signal,[9],"9.35 upbm affinity estimate (log intensity, higher = more binding, comparable within an allelic series)"
same,binding signal,[12],"6.85 upbm affinity estimate (log intensity, higher = more binding, comparable within an allelic series)"
GGAGGCAC,binding signal,[1],"9.34 upbm affinity estimate (log intensity, higher = more binding, comparable within an allelic series)"
same,binding signal,[2],"9.31 upbm affinity estimate (log intensity, higher = more binding, comparable within an allelic series)"
same,binding signal,[3],"9.57 upbm affinity estimate (log intensity, higher = more binding, comparable within an allelic series)"
same,binding signal,[4],"9.46 upbm affinity estimate (log intensity, higher = more binding, comparable within an allelic series)"
same,binding signal,[5],"9.46 upbm affinity estimate (log intensity, higher = more binding, comparable within an allelic series)"
same,binding signal,[9],"9.48 upbm affinity estimate (log intensity, higher = more binding, comparable within an allelic series)"
TAATTCGA,binding signal,[1],"11.8 upbm affinity estimate (log intensity, higher = more binding, comparable within an allelic series)"
same,binding signal,[2],"12.4 upbm affinity estimate (log intensity, higher = more binding, comparable within an allelic series)"
same,binding signal,[3],"11.7 upbm affinity estimate (log intensity, higher = more binding, comparable within an allelic series)"
same,binding signal,[4],"10.6 upbm affinity estimate (log intensity, higher = more binding, comparable within an allelic series)"
same,binding signal,[5],"11.2 upbm affinity estimate (log intensity, higher = more binding, comparable within an allelic series)"
same,binding signal,[9],"11 upbm affinity estimate (log intensity, higher = more binding, comparable within an allelic series)"
CTGGGCCC,binding signal,[1],"9.08 upbm affinity estimate (log intensity, higher = more binding, comparable within an allelic series)"
same,binding signal,[2],"8.93 upbm affinity estimate (log intensity, higher = more binding, comparable within an allelic series)"
same,binding signal,[3],"9.11 upbm affinity estimate (log intensity, higher = more binding, comparable within an allelic series)"
same,binding signal,[4],"8.97 upbm affinity estimate (log intensity, higher = more binding, comparable within an allelic series)"
same,binding signal,[5],"9.09 upbm affinity estimate (log intensity, higher = more binding, comparable within an allelic series)"
same,binding signal,[9],"9.02 upbm affinity estimate (log intensity, higher = more binding, comparable within an allelic series)"
CTCGCCTC,binding signal,[1],"9.23 upbm affinity estimate (log intensity, higher = more binding, comparable within an allelic series)"
same,binding signal,[2],"9.21 upbm affinity estimate (log intensity, higher = more binding, comparable within an allelic series)"
same,binding signal,[3],"9.24 upbm affinity estimate (log intensity, higher = more binding, comparable within an allelic series)"
same,binding signal,[4],"9.31 upbm affinity estimate (log intensity, higher = more binding, comparable within an allelic series)"
same,binding signal,[5],"9.3 upbm affinity estimate (log intensity, higher = more binding, comparable within an allelic series)"
same,binding signal,[9],"9.28 upbm affinity estimate (log intensity, higher = more binding, comparable within an allelic series)"
